Hits are enriched below; roughly 0.9% of the tested compounds scored in any of these assays.
RECQ1 helicase – inhibitors of human RECQ1 DNA helicase; P46063; AID 2549; RECQ1 DNA unwinding, red fluorescence kinetic read; actives 0.54% (n = 240,000); Potency, µM (top dose mostly 57.3 µM), hits mostly inhibitors; note: nearly all actives have a fitted effect of over 30% in size
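RECQ1T1 50 nM; forked duplex (20 bp + 30-nt ss tails) 200 nM, ATP 2 mM final; pH 8.0, 2 mM MgCl2, 2.5 ug/ml poly(dI-dC); 15 min compound preincubation; discontinuous kinetic read over 2 h at RT.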
LMNA splice mod – changes lamin A minigene splicing in HeLa cells. HeLa LMNA splicing GFP/RFP minigene ratio, 48 h. actives 0.01% (n = 200,000). AID 1487. Potency, µM (series often up to 46.1 µM), actives largely listed as inhibitors; active = well fitted inhibition curve with a large enough effect in the signal ratio, with a control signal flat, not every such curve was filed as active; inconclusive = small, poorly fitted or top-dose-only effect, or effect the other way, or a change in a side signal; the % refers to the signal ratio
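S3 HeLa cells stably expressing lamin A-EGFP splicing minigene plus DsRed2, 600 cells/well, 48 h compound exposure at 37C. Laser-scanning cytometry; analysed as GFP (500-530 nm)/RFP (575-640 nm) total intensity ratio; 0.5% DMSO vehicle.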
GCN5L2 inh – GCN5L2 (KAT2A) acetyltransferase inhibition; Q92830; GCN5L2 HAT assay, ThioGlo1 CoA-SH fluorescence; Potency, µM (series often up to 58.9 µM), actives largely listed as inhibitors; actives 0.21% (n = 390,000); AID 504327
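Fluorescence readout, Ex340nm/Em540nm: ThioGlo1 (50uM final) reacts with free CoA thiol released as 20nM GCN5L2 acetylates H3(1-25) peptide (75uM) using acetyl-CoA (70uM). Compound and enzyme sat 15 min beforehand; 20 min room-temperature reaction.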
BLM inh – blocks DNA unwinding by human BLM helicase; recombinant BLM DNA unwinding, fluorescence dequenching; Potency, µM (top dose mostly 56.1 µM), most hits filed as inhibitors; actives 0.2% (n = 350,000); note: nearly all actives have a fitted effect of over 35% in size
Target sequence (P54132 whole entry, looked up): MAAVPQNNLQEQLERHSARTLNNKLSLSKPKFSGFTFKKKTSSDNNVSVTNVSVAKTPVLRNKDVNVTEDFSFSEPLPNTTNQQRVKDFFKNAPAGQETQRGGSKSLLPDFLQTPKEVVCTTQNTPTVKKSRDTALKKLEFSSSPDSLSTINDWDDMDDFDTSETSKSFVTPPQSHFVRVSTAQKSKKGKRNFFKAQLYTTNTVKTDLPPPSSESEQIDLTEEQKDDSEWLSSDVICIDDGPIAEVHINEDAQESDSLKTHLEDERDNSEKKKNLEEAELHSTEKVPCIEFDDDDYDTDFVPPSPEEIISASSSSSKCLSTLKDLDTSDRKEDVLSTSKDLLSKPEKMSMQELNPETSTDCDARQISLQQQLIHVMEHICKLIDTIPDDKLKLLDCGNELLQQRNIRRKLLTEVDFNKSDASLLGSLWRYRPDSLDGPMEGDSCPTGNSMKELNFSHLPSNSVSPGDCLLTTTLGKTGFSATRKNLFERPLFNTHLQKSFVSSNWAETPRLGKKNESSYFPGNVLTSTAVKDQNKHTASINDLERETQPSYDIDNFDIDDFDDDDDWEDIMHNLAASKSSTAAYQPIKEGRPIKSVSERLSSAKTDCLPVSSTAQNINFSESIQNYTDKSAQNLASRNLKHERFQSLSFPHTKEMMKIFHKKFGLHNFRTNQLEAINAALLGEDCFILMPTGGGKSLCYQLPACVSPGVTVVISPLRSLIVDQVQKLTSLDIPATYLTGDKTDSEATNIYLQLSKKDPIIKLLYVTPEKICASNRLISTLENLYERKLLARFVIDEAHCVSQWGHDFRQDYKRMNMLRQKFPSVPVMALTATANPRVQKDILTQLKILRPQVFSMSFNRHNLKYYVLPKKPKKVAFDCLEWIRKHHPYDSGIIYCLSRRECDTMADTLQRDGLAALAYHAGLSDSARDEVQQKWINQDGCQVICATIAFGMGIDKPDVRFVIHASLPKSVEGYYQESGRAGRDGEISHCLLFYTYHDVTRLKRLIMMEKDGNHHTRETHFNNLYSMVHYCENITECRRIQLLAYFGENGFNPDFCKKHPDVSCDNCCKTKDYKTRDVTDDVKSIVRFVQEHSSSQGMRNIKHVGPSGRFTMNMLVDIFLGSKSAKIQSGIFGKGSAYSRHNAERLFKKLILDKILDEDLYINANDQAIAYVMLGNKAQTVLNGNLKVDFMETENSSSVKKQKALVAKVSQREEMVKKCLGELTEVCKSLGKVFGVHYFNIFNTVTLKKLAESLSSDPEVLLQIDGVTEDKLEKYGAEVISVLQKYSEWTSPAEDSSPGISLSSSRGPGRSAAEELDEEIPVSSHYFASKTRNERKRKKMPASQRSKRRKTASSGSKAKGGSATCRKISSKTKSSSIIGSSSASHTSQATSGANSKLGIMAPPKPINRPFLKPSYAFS
APE1 inh – blocks human APE1 abasic DNA cleavage; P27695; recombinant APE1, TAMRA/BHQ-2 abasic DNA cleavage fluorescence; Potency, µM (doses to about 65.8 µM), actives largely listed as inhibitors; actives 0.35% (n = 350,000); AID 2517; note: nearly all actives have a fitted effect of over 55% in size
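Enzyme (0.75 nM final) and test compound are incubated 15 min at room temperature before adding 50 nM quenched THF abasic-site duplex. Cleavage dequenches TAMRA, followed at 525/598 nm over three reads one minute apart.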
TDP1 block – TDP1 (human) enzyme inhibition | Q9NUW8 | recombinant TDP1, AlphaScreen DNA substrate cleavage | Potency, µM (titrated, usually from 130 µM), hits mostly inhibitors | actives 0.28% (n = 350,000); note: nearly all actives have a fitted effect of over 40% in size
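Steps: enzyme plus compound, 15 min RT; add biotin/phosphotyrosine-FITC oligonucleotide (15 nM final), react 5 min; add donor/acceptor beads (10 ug/ml final), 10 min; read AlphaScreen. Tdp1 at 1 nM final.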
Numbers stand for hits; 0 = inactive; ? = inconclusive; - = not tested or not shown; ! = a repeat was not active; [ ] = dose if it differs, or a comment. Unless noted, calls come from the whole dose curve; as a rule, active = well fitted curve in the direction sought with a large enough effect; inconclusive = small, poorly fitted or top-dose-only effect, or another doubt; inactive = no such curve, though single readings can be large; an effect the other way counts as inactive or inconclusive.

SMILES	RECQ1 helicase	LMNA splice mod	GCN5L2 inh	BLM inh	APE1 inh	TDP1 block
C[N+]1(C)[C@@H]2CC(OC(=O)C(O)(c3cccs3)c3cccs3)C[C@H]1[C@@H]1O[C@@H]12 (some centres not stated)	-	-	0	0	-	-
COc1cccc(-c2ccc3c(N)c(C(=O)c4ccc(Cl)cc4)sc3n2)c1	-	-	0	0	-	-
CC1(C)c2ccccc2N2CC(=O)N(CC(N)=O)C21C (configuration not stated)	32µM	0	0	0	?	0
C/C=C(\C)CN1CCN(c2ccccc2)CC1	0	0	32µM	0	0	0
CC[n+]1ccc(/C=C/c2ccc(N(C)C)cc2)c2ccccc21	35µM	?	0	0	0	0
CCCc1cc(=O)oc2c3c(c(Cl)cc12)OCN(CCCO)C3	-	-	13µM	0	0	-
O=C(O)CC(C(=O)O)c1ccc(OCCCCOc2ccc(C(CC(=O)O)C(=O)O)cc2)cc1 (configuration not stated)	-	-	0	0	0	28µM
COCc1cc(C)nc(N/N=C/c2ccc(-c3ccc(C(=O)O)c(Cl)c3)o2)c1C#N	?	0	0	0	?	28µM
NCCC[C@@H](CC(=O)N[C@@H]1CCNC[C@H]1C(=O)N[C@H](CC(=O)N[C@@H](CCC(=O)O)CC(=O)O)Cc1ccccc1)NC(=O)C[C@H](CO)NC(=O)[C@@H]1CNCC[C@H]1N	0	-	-	22µM	0	0
O=C1CCCN1C(=O)CSc1ncnc2sccc12	-	-	0	-	0	50µM
O=C(O)c1ccc(N/N=C/c2ccc(-c3ccc(Cl)cc3Cl)o2)cc1	0	-	0	0	0	0
S=c1nc(-c2ccc(Cl)cc2)[nH][nH]1	0	-	0	0	0	0
C/C=C\C1=CCCC1Nc1ncnc2ccc(-c3c(C)noc3C)cc12 (configuration not stated)	0	-	-	0	0	0
COCc1cc(C)n(CC(=O)N/N=C/c2ccc(-c3ccc(Cl)c(C(=O)O)c3)o2)c(=O)c1C#N	0	?	0	0	0	-
O=C(/C=C\c1ccc(O)c(O)c1)O[C@@H](Cc1ccc(O)c(O)c1)C(=O)O	0	-	0	0	2.5µM	-
O=C(NN=C1CCCC1)c1ccccc1[N+](=O)[O-]	-	-	0	0	0	40µM
Cc1c(CC(=O)N2CCN(C(=O)C3COc4ccccc4O3)CC2)c(=O)oc2cc(O)ccc12 (configuration not stated)	-	-	28µM	0	0	0
COc1ccc(CCCCCCOCc2ccccc2)cc1	-	-	0	-	0	20µM
CN(C)c1cccc(C(=O)NNC(=O)NC2CCCCC2)c1	0	0	0	0	0	0
CC(C)CC(CSc1ccc(Br)cc1)N1CCN(C)CCC1=O (configuration not stated)	0	-	-	0	0	0
Cn1c(N)c(C(=O)COC(=O)CSc2ccc(Cl)cc2)c(=O)n(C)c1=O	0	0	0	0	0	0
O=S(=O)(NCCNc1nc(-c2ccco2)nc2ccccc12)c1ccccc1	-	-	-	-	-	0
Oc1c(Br)cc(/C=N/n2c(-c3ccccc3)n[nH]c2=S)c(Br)c1O	-	-	?	0.79µM	0.42µM	?
C[c-]1[c-](C)[c-](C)[c-](C)[c-]1C.[Fe].c1cc2nccc(N3CCCC3)[c-]2c1 (configuration not stated)	6.3µM!	-	0	?	2.8µM!	7.9µM!
CCOc1ccccc1N1CSC2=C(C#N)C(c3c(OC)ccc4ccccc34)CC(=O)N2C1 (configuration not stated)	?	0	28µM	0	0	0
SMILES	RECQ1 helicase	LMNA splice mod	GCN5L2 inh	BLM inh	APE1 inh	TDP1 block
COC(=O)COc1ccc2oc(=O)cc(-c3cc4cccc(OC)c4o3)c2c1	-	-	0	0	0	45µM
CCCCc1oc2ccccc2c1C(=O)c1cc(I)c(N(CC)CCOCC)c(I)c1	-	-	-	-	-	0
O=C(/C=C/c1ccc(O)c(O)c1)OC(Cc1ccc(O)c(O)c1)C(=O)O (configuration not stated)	13µM!	-	?	0	1.3µM!	-
COc1cc(C2c3c([nH]c(=O)[nH]c3=O)Nc3ccc4ccccc4c32)ccc1O (configuration not stated)	0	0	0	0	0	0
C=CC1=C2C=C(C3CC3)N(CCCCO)C=C2C(=O)C(C)(OC(=O)c2ccco2)C1=O (configuration not stated)	0[11.5 µM]	0[9.22 µM]	-	0[12.4 µM]	0[12.4 µM]	0[12.3 µM]
CC[C@H]1OC(=O)C[C@@H](O)[C@H](C)[C@@H](O[C@@H]2O[C@H](C)[C@@H](O)[C@H](N(C)C)[C@H]2O)[C@@H](CCN2C[C@H](C)C[C@H](C)C2)C[C@@H](C)C(=O)/C=C/C(C)=C/[C@@H]1CO[C@@H]1O[C@H](C)[C@@H](O)[C@@H](OC)[C@H]1OC	-	-	-	-	0	-
O=C(O)c1cc(-c2ccc(/C=c3\sc4nc5ccc(Br)cc5n4c3=O)o2)ccc1Cl	-	-	0	0	2.7µM	-
COC(=O)CSc1nc2c(c(-c3ccco3)c1C#N)CCCC2	35µM	0	?	0	0	-
COc1ccc2ccccc2c1/C=N/N1C(=O)CSC1=S	28µM	0	0	0	0	0
O=C(c1ccc(-n2cccn2)cc1)N1CCc2c([nH]c3ccccc23)C1c1ccccn1 (configuration not stated)	0	-	0	13µM	0	0
COc1cc(-c2ccc(-[n+]3nc(-c4ccccc4)nn3-c3ccc([N+](=O)[O-])cc3)c(OC)c2)ccc1-[n+]1nc(-c2ccccc2)nn1-c1ccc([N+](=O)[O-])cc1	-	-	0	0	-	-
CC(C)[C@H](N)C(=O)N[C@@H](CCC(N)=O)C(=O)NCC(=O)N[C@@H](CCC(=O)O)C(=O)N[C@@H](CCC(=O)O)C(=O)N[C@@H](CO)C(=O)N[C@@H](CC(N)=O)C(=O)N[C@@H](CC(=O)O)C(=O)N[C@@H](CCCCN)C(=O)O	0	-	0	0	0	0
COc1cc(F)c(S(=O)(=O)N2CCCN(S(=O)(=O)c3ccc(NC(C)=O)cc3)CC2)c(F)c1	-	-	-	-	-	0
Cc1cccc(NC(=O)CN2CCN(C(=O)c3ccc(OCc4cn5ccccc5n4)cc3)CC2)c1C	-	-	0	-	0	45µM
C=Cc1ccc(Cn2c(C(=O)O)c(CNCc3ccccc3)c3ccc(OC)cc32)cc1	-	-	32µM	0	-	0
Cc1ccc(S(=O)(=O)/N=C2\C=C(Nc3ccc(O)cc3)C(=O)c3ccccc32)cc1	-	-	0	-	0	0
COc1ccc(C2Nc3ccccc3C(=O)N2Cc2ccccc2)cc1COc1ccc(Cl)cc1 (configuration not stated)	-	-	-	-	-	0
CN1CC(=O)NC1=N	-	-	-	-	0	-
CC(=O)c1ccc(NC(=O)c2noc3c2CCC3)cc1	?	-	?	0	?	25µM
Cc1ccc(N=Cc2cc(Cc3ccccc3Cl)cc([N+](=O)[O-])c2O)c(O)c1	?	-	?	16µM	0	0
O=C(O)CC/C=C\CC[C@@H]1[C@@H](N2CCCCC2)[C@@H](O)C[C@@H]1OCc1ccc(-c2ccccc2)cc1	-	-	0	0	-	-
CCCC(=O)c1cc(O)c(O)cc1O	1.1µM	-	-	-	0.89µM	?
